Targets with a hit are over-represented here; the source holds about 8,800 in all. About 0.5% of all pairs of compound and target were hits. A number with no mark means an inactive call.
What was measured:
Assay in all cases: log2 fold change, soluble protein after heating vs DMSO (PISA); higher = thermal stabilisation; K562 lysate, 10 uM; active = over 0.2 and 3.5 SD of the protein, either way, in both replicates (recomputed)
[1] = compound: C1=CC=C(C=C1)[C@H](COC2=CC3=C(C=C2)NC(=O)N3)NC(=O)C4=CC=CN(C4=O)CC5=CC(=C(C=C5)F)F
Outline: (§1)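 To prepare the extract, K562 pellets were dounce-homogenised in PBS pH 7.4 with 1 mM MgCl2, giving crude material at 1 mg/mL protein. This was treated with 10 μM compound for 30 min, then heated in aliquots for 3 min over 48°C-58°C before pooling and addition of NP-40 to 0.5% at 4°C. Centrifugation at 21,000xg for 90 min left soluble protein in the supernatant, which TMTpro 16plex LC-MS/MS quantified with equalised channel sums. Results are log-two fold changes in thermal stability compared with solvent controls, from duplicates.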

[2] = compound: CC1=C(SC2=C1C(=N[C@H](C3=NN=C(N32)C)CC(=O)N)C4=CC=C(C=C4)Cl)C
Outline: as §1

[3] = compound: CC1=C2C(=CC=C1)N=C(N(C2=O)C3=CC=CC=C3C)CN4C=NC5=C(N=CN=C54)N
Outline: as §1

[4] = compound: Cc1sc2c(c1C)C(c1ccc(Cl)cc1)=N[C@@H](CC(=O)OC(C)(C)C)c1nnc(C)n1-2
Outline: as §1

[5] = compound: c1ccc([C@@H]2C[C@H]2NC2CCNCC2)cc1
Outline: as §1

Sequence of UniProt Q9P107 (Q9P107 whole entry, looked up): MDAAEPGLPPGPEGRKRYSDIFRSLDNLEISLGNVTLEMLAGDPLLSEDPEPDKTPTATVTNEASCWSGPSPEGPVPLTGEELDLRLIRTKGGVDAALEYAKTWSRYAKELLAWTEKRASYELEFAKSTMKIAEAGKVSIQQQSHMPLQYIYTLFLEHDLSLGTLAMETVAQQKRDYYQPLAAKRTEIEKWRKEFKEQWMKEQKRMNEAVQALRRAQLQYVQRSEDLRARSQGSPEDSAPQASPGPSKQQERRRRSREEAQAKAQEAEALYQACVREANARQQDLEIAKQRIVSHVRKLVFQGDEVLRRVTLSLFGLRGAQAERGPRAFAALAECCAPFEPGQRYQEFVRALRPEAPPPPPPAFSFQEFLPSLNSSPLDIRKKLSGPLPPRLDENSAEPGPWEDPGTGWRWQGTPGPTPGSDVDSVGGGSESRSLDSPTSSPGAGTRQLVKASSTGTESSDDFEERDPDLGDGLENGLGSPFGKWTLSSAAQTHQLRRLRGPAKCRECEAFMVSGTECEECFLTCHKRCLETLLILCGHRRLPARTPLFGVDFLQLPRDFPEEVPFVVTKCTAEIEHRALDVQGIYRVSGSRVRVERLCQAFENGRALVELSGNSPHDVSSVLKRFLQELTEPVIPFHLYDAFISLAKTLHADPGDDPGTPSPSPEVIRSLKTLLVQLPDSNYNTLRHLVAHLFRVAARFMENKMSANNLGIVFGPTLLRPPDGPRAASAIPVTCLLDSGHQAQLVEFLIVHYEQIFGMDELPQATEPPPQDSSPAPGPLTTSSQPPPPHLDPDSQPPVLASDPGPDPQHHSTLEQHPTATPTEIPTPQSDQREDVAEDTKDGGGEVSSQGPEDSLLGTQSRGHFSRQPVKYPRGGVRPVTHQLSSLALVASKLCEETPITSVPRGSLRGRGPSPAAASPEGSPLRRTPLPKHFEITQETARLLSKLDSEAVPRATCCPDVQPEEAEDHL
Sequence of UniProt Q99714 (Q99714 whole entry, looked up): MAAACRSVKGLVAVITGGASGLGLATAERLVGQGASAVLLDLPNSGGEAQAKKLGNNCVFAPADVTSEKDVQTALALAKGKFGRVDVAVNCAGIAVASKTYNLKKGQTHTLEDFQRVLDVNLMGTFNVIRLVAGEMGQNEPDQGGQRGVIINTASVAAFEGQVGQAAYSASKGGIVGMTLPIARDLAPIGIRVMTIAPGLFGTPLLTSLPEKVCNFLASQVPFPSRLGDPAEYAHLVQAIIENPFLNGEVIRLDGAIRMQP
Sequence of UniProt P40939 (P40939 whole entry, looked up): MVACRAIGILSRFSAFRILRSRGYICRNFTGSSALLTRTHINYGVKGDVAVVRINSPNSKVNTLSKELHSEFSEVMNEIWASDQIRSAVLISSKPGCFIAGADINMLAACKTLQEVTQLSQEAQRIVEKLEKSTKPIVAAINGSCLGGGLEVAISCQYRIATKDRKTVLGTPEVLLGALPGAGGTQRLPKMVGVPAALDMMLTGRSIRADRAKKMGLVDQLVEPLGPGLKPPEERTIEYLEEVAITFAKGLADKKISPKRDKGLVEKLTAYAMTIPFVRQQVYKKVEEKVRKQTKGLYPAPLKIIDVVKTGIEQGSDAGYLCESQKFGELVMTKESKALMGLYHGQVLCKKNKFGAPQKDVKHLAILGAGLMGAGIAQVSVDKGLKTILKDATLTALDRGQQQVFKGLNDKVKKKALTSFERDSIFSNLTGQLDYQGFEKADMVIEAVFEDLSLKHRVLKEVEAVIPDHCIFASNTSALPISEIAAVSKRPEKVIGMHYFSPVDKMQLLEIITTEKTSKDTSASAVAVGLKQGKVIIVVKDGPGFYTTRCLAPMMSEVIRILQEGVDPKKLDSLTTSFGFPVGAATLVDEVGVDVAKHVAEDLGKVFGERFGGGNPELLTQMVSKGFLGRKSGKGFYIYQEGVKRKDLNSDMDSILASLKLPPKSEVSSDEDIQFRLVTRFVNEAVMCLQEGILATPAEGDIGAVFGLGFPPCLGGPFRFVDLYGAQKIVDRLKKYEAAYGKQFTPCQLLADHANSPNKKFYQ
Sequence of UniProt Q9NWZ3 (Q9NWZ3 whole entry, looked up): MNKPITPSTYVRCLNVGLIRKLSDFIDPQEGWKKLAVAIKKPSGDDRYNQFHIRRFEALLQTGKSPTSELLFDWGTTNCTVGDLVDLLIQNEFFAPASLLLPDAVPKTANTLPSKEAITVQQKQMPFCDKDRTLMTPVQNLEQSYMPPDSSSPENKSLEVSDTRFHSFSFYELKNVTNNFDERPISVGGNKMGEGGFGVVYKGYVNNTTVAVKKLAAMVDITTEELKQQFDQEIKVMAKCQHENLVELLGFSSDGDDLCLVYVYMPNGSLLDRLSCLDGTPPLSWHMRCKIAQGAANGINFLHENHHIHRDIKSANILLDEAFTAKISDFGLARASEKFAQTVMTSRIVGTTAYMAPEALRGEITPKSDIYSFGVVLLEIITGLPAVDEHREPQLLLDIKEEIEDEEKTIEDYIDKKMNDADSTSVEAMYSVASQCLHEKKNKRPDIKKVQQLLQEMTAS
Sequence of UniProt Q9NVR2 (Q9NVR2 whole entry, looked up): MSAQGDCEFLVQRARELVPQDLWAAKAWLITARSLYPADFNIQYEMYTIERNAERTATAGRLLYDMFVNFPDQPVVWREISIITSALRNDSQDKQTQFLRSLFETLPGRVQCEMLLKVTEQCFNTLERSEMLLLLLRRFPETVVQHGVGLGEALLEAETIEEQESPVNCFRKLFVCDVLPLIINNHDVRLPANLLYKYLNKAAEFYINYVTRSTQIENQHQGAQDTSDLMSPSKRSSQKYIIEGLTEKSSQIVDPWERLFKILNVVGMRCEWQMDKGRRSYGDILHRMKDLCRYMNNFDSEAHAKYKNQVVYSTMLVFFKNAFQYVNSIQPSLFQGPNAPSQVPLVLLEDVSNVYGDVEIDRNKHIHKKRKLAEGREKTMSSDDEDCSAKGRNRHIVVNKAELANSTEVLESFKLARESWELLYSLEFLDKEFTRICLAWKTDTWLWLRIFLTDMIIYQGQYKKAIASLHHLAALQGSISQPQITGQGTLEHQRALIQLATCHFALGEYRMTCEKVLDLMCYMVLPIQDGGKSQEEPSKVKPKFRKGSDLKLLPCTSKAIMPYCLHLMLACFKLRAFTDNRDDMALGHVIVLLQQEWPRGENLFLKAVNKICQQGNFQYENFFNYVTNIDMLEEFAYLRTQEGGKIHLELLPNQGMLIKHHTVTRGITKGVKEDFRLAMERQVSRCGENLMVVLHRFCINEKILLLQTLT
Sequence of UniProt Q9NVX0 (Q9NVX0 whole entry, looked up): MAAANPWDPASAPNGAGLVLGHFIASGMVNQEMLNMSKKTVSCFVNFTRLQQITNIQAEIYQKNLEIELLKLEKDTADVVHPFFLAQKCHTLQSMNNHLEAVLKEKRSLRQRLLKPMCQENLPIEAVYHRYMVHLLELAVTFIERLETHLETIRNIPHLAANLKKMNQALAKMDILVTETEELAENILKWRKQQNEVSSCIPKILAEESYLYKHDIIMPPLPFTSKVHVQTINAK
Sequence of UniProt P02724 (P02724 whole entry, looked up): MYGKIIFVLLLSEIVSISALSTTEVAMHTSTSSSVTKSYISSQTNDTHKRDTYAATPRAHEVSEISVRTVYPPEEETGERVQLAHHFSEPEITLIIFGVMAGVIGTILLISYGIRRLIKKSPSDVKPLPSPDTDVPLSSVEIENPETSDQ
Sequence of UniProt P50747 (P50747 whole entry, looked up): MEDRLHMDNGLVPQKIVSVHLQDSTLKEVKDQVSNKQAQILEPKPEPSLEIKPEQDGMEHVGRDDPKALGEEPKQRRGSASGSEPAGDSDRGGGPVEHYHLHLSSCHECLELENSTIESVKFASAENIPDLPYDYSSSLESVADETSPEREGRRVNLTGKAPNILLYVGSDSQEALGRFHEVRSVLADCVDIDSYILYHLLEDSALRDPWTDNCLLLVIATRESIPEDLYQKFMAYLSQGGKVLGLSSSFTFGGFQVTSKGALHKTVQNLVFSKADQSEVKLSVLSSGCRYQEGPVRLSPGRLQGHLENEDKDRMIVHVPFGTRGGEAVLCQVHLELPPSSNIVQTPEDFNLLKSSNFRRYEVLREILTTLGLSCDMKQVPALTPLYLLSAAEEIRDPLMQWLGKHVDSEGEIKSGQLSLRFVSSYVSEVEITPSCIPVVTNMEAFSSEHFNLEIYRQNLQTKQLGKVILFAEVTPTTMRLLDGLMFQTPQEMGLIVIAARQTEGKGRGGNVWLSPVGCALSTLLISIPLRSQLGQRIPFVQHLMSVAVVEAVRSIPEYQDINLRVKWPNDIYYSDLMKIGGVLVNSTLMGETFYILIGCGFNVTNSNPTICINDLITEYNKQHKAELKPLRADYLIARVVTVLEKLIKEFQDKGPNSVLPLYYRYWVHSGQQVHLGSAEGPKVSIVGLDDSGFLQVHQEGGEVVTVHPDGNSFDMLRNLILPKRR
Sequence of UniProt Q9H0C8 (Q9H0C8 whole entry, looked up): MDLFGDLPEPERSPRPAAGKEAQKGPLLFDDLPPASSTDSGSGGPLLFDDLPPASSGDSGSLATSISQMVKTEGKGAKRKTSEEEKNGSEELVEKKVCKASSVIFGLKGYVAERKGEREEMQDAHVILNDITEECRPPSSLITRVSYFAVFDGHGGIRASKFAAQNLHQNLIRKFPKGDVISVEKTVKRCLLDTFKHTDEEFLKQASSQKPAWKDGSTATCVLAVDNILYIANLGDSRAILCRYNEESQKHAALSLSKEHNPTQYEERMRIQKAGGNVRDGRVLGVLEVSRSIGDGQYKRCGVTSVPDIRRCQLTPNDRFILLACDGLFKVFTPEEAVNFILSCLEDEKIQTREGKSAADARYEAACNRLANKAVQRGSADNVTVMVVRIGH
Sequence of UniProt Q99795 (Q99795 whole entry, looked up): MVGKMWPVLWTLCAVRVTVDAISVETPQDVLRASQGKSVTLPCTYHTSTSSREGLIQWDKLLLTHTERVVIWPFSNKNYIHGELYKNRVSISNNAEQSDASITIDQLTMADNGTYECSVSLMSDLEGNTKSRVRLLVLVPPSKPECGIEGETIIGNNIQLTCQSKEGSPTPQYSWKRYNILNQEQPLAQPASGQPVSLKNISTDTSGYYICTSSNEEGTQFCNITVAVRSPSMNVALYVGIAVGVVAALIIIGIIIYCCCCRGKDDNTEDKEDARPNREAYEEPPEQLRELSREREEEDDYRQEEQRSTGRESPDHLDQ

Row | Target | log2 fold change [1] | log2 fold change [2] | log2 fold change [3] | log2 fold change [4] | log2 fold change [5]
1 | KARS1 (UniProt Q15046) | 0.005 | 0.019 | 0.002 | 0.045 | 0.045
2 | GYPA (UniProt P02724) | 0.071 | -0.055 | -0.002 | 0.138 | 0.236
3 | H2AFY (UniProt O75367) | -0.035 | 0.045 | 0.026 | 0.296 (active) | -0.045
4 | HS1BP3 (UniProt Q53T59) | 0.018 | -0.03 | -0.073 | 0.004 | -0.053
5 | HAUS2 (UniProt Q9NVX0) | -0.186 | 0.148 | 0.077 | 0.016 | 0.176
6 | HADHA (UniProt P40939) | 0.065 | -0.006 | 0.102 | 0.117 | -0.008
7 | ITM2B (UniProt Q9Y287) | -0.019 | -0.032 | 0.43 (active) | 0.058 | -0.027
8 | IRAK4 (UniProt Q9NWZ3) | -0.02 | -0.014 | 0.022 | -0.08 | -0.024
9 | GMIP (UniProt Q9P107) | 0.023 | -0.04 | -0.04 | -0.018 | 0.054
10 | INTS10 (UniProt Q9NVR2) | -0.015 | -0.057 | 0.023 | -0.077 | -0.003
11 | HMGN5 (UniProt P82970) | 0.033 | 0.05 | -0.008 | -0.026 | 0.083
12 | HNRNPLL (UniProt Q8WVV9) | 0.018 | 0.028 | 0.007 | 0.022 | 0.036
13 | HLCS (UniProt P50747) | -0.027 | 0.027 | 0.011 | -0.006 | 0.038
14 | HDAC6 (UniProt Q9UBN7) | 0.029 | 0.036 | -0.017 | -0.007 | 0.042
15 | GNL3 (UniProt Q9BVP2) | 0.018 | 0.087 | 0.006 | -0.023 | 0.041
16 | GPA33 (UniProt Q99795) | 0.007 | 0.024 | 0.006 | -0.248 | -0.514 (active)
17 | GTF3C5 isoform 3 (UniProt Q9Y5Q8) | -0.024 | 0.001 | 0.019 | 0.056 | 0.016
18 | ILKAP (UniProt Q9H0C8) | -0.004 | -0.004 | -0.013 | 0.013 | 0.009
19 | HSD17B10 (UniProt Q99714) | -0.006 | 0.062 | 0.03 | 0.022 | 0.003
20 | HNRNPL (UniProt P14866) | -0.01 | -0.024 | 0.04 | 0.039 | 0.071
21 | GLB1 (UniProt P16278) | 0.02 | 0.033 | 0.046 | 0.016 | -0.019
22 | GSE1 (UniProt Q14687) | -0.031 | 0.005 | -0.002 | -0.015 | 0.184
23 | KCT2 (UniProt Q8NC54) | 0.069 | -0.008 | -0.05 | -0.033 | -0.173
24 | HARS (UniProt P12081) | 0.025 | 0.006 | 0.001 | 0.008 | 0.002
25 | INPP4A (UniProt Q96PE3) | -0.079 | 0.112 | 0.027 | 0.036 | 0.017

Reference: the supplement of paper PMC10849652
